PubChem BioAssay (NCI)
The panel holds about 83,000 compounds, 20% with a hit somewhere; the sample as a whole holds those more often.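 How to read the values: 0–100, growth inhibition (40 = 60% inhibited); 0, no net growth; -100 to 0, cell death (-40 = 40% of starting cells died; -100 = all dead).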 Active and inactive are the calls of the source. Rule for the calls: active = growth percent below 10; inactive = the rest.

Columns and labels:
Assay in all cases: NCI-60 one-dose screen, 48 h (100 = growth as untreated, 0 = no growth, -100 = all killed)
Details in all cases: 10 µM unless noted
NCI-H23 lung = system: NCI-H23 lung
NCI-H226 lung = system: NCI-H226 lung
NCI-H322M lung = system: NCI-H322M lung
HOP-62 NSCLC = system: HOP-62 NSCLC
NCI-H460 lung = system: NCI-H460 lung
HOP-92 NSCLC = system: HOP-92 NSCLC
NCI-H522 lung = system: NCI-H522 lung
A549/ATCC NSCLC = system: A549/ATCC NSCLC
786-0 renal = system: 786-0 renal
COLO 205 colon = system: COLO 205 colon
DU-145 prostate = system: DU-145 prostate
K-562 leukemia = system: K-562 leukemia
MALME-3M melanoma = system: MALME-3M melanoma
MDA-MB-231 breast = system: MDA-MB-231 breast
RXF 393 renal = system: RXF 393 renal
SF-268 CNS = system: SF-268 CNS
SF-295 CNS = system: SF-295 CNS
SF-539 CNS = system: SF-539 CNS
UACC-257 melanoma = system: UACC-257 melanoma
M14 melanoma = system: M14 melanoma

SMILES | growth (NCI-H23 lung) | growth (NCI-H226 lung) | growth (NCI-H322M lung) | growth (HOP-62 NSCLC) | growth (NCI-H460 lung) | growth (HOP-92 NSCLC) | growth (NCI-H522 lung) | growth (A549/ATCC NSCLC) | growth (786-0 renal) | growth (COLO 205 colon) | growth (DU-145 prostate) | growth (K-562 leukemia) | growth (MALME-3M melanoma) | growth (MDA-MB-231 breast) | growth (RXF 393 renal) | growth (SF-268 CNS) | growth (SF-295 CNS) | growth (SF-539 CNS) | growth (UACC-257 melanoma) | growth (M14 melanoma)
COc1cc2c(cc1-c1c(C)noc1C)ncc1nc(C3CCC(F)(F)CC3)n([C@@H](C)COC(F)F)c12 | 60.2% (inactive) | 55% (inactive) | 40.6% (inactive) | 31.7% (inactive) | 55.3% (inactive) | 35.1% (inactive) | 31.5% (inactive) | 37.5% (inactive) | 43.5% (inactive) | 23.5% (inactive) | 66.9% (inactive) | 25% (inactive) | 76.1% (inactive) | 41.6% (inactive) | 54.7% (inactive) | 67.8% (inactive) | 47.7% (inactive) | 30.8% (inactive) | 35.9% (inactive) | 41.4% (inactive)
Cc1ccncc1C(=O)O | 92.7% (inactive) | 101% (inactive) | 101% (inactive) | 113% (inactive) | 99.6% (inactive) | 88.4% (inactive) | 128% (inactive) | 90.1% (inactive) | 103% (inactive) | 128% (inactive) | 101% (inactive) | 116% (inactive) | 96.2% (inactive) | 101% (inactive) | 118% (inactive) | 94.8% (inactive) | 99.8% (inactive) | 94.4% (inactive) | 102% (inactive) | 100% (inactive)
COc1ccc2c(c1)c(-c1nc(-c3c[nH]c4ncccc34)cs1)cn2CCNC(=O)OC(C)(C)C | 70.6% (inactive) | 72% (inactive) | 82.6% (inactive) | 64.1% (inactive) | 82.2% (inactive) | 54.9% (inactive) | 61% (inactive) | 72.6% (inactive) | 73.6% (inactive) | 84.6% (inactive) | 89.3% (inactive) | 62.4% (inactive) | 103% (inactive) | 53.2% (inactive) | 83.1% (inactive) | 83.5% (inactive) | 85.1% (inactive) | 66.5% (inactive) | 98.5% (inactive) | 69.3% (inactive)
O=C1CCCC=CC[C@H]2C=C(Cl)C(=O)C2=CC[C@H](CCCCC(F)(F)F)OC(=O)CCCC=CC[C@H]2C=C(Cl)C(=O)C2=CC[C@H](CCCCC(F)(F)F)OC(=O)CCCC=CC[C@H]2C=C(Cl)C(=O)C2=CC[C@H](CCCCC(F)(F)F)O1 | 65.2% [6.25 µM] (inactive) | 113% [6.25 µM] (inactive) | 99.1% [6.25 µM] (inactive) | 85.9% [6.25 µM] (inactive) | 89.6% [6.25 µM] (inactive) | 126% [6.25 µM] (inactive) | 34.4% [6.25 µM] (inactive) | 93.7% [6.25 µM] (inactive) | 108% [6.25 µM] (inactive) | 80% [6.25 µM] (inactive) | 62.4% [6.25 µM] (inactive) | 32.1% [6.25 µM] (inactive) | 106% [6.25 µM] (inactive) | 51.5% [6.25 µM] (inactive) | 86% [6.25 µM] (inactive) | 82.8% [6.25 µM] (inactive) | 107% [6.25 µM] (inactive) | 93% [6.25 µM] (inactive) | 79.3% [6.25 µM] (inactive) | 59.5% [6.25 µM] (inactive)
COC(=O)[C@]12CC[C@@H](C(=O)/C=C/c3cccnc3)[C@@H]1[C@H]1CC[C@@H]3[C@@]4(C)C/C(=C/c5cccnc5)C(=O)C(C)(C)[C@@H]4CC[C@@]3(C)[C@]1(C)CC2 | -48.3% (active) | -44.4% (active) | -80.7% (active) | -85.6% (active) | -78.4% (active) | -79.9% (active) | -59.7% (active) | -9.34% (active) | -92.3% (active) | -45.1% (active) | -67.8% (active) | -21.6% (active) | -95.2% (active) | -81.3% (active) | -93.6% (active) | -80.8% (active) | -98.5% (active) | -96.5% (active) | -58.9% (active) | -80.3% (active)
NCCn1cc(-c2nc(-c3c[nH]c4ncccc34)cs2)c2ccccc21 | 83% (inactive) | 70.6% (inactive) | 74.6% (inactive) | 75.4% (inactive) | 89.8% (inactive) | 54.3% (inactive) | 90.4% (inactive) | 76.8% (inactive) | 89.8% (inactive) | 96.7% (inactive) | 99.5% (inactive) | 82.9% (inactive) | 73.8% (inactive) | 66.2% (inactive) | 84.9% (inactive) | 84.7% (inactive) | 105% (inactive) | 90.2% (inactive) | 92.8% (inactive) | 96.9% (inactive)
CC(=O)Nc1cc(F)cc(C(F)(F)F)c1Cl | 92.2% (inactive) | 91% (inactive) | 98.7% (inactive) | 99.3% (inactive) | 98.6% (inactive) | 93.7% (inactive) | 100% (inactive) | 103% (inactive) | 94.3% (inactive) | 109% (inactive) | 108% (inactive) | 112% (inactive) | 100% (inactive) | 110% (inactive) | 89.4% (inactive) | 98.2% (inactive) | 102% (inactive) | 97.6% (inactive) | 103% (inactive) | 99.2% (inactive)
CCCCCCCC(=O)SCC/C=C/[C@@H]1CC(=O)NCc2cccc(n2)CN(Cc2ccc3ccccc3c2)CC(=O)N[C@@H](C(C)C)C(=O)O1 | 45.7% (inactive) | 67.5% (inactive) | 40% (inactive) | 24% (inactive) | 27.6% (inactive) | 18.2% (inactive) | 66.1% (inactive) | 35.3% (inactive) | 72.1% (inactive) | 33.7% (inactive) | 51.4% (inactive) | 13.8% (inactive) | 8.13% (active) | 27.3% (inactive) | 20.3% (inactive) | 61.1% (inactive) | 9.4% (active) | 59.1% (inactive) |  | 28.4% (inactive)
NC(=O)NCC1CCCCC1 | 90.7% (inactive) | 102% (inactive) | 104% (inactive) | 112% (inactive) | 105% (inactive) | 114% (inactive) | 93.3% (inactive) | 109% (inactive) | 101% (inactive) | 111% (inactive) | 104% (inactive) | 102% (inactive) | 99.3% (inactive) | 108% (inactive) | 101% (inactive) | 99.1% (inactive) | 93.1% (inactive) | 91.4% (inactive) |  | 104% (inactive)
COC(=O)[C@]12CC[C@@H](C)[C@H](C)[C@@H]1C1=CC[C@@H]3[C@@]4(C)C=C(O)C(=O)C(C)=C4CC[C@@]3(C)[C@]1(C)CC2 | 22.1% (inactive) | 22.4% (inactive) | 82.6% (inactive) | 56.4% (inactive) | 46.8% (inactive) | 26.4% (inactive) | -14.1% (active) | 39.5% (inactive) | 68% (inactive) | 37.1% (inactive) | 54.4% (inactive) | 19.3% (inactive) | 86.2% (inactive) | 5.7% (active) | 27.6% (inactive) | 60% (inactive) | 34.7% (inactive) | 32.3% (inactive) |  | 24.9% (inactive)
COc1cccc(-c2nn(-c3ccccc3)cc2-c2ccnc(NCCCO)c2)c1 | 51.5% (inactive) | 69.2% (inactive) | 66% (inactive) | 27.1% (inactive) | 18.4% (inactive) | 41.8% (inactive) | 18% (inactive) | 35.1% (inactive) | 48.7% (inactive) | 11.2% (inactive) | 63.8% (inactive) | 8.63% (active) | 51.4% (inactive) | 38.4% (inactive) | 47.6% (inactive) | 53.7% (inactive) | 27.1% (inactive) | 33.5% (inactive) |  | 12.8% (inactive)
O=C(CCCCCn1c2ccccc2c2c3c(c4c5ccccc5[nH]c4c21)C(=O)N(O)C3=O)N1CCOCC1 | 52% (inactive) | 19.1% (inactive) | 74.4% (inactive) | 11.6% (inactive) | 35.8% (inactive) | 89.8% (inactive) | 9.19% (active) | 91.4% (inactive) | 80.3% (inactive) | 62% (inactive) | 69.6% (inactive) | 33.6% (inactive) | 113% (inactive) | 48.2% (inactive) | 56% (inactive) | 47.4% (inactive) | 28.5% (inactive) | 35.6% (inactive) |  | 38.6% (inactive)
c1ccc(-c2nc(Nc3ccc(-c4nc5ccccc5[nH]4)cc3)nc(N3CCOCC3)n2)cc1 | -59.1% (active) | -19.3% (active) | -0.466% (active) | -64.5% (active) | -67.3% (active) | -66.3% (active) | -68.2% (active) | -68.4% (active) | -88.9% (active) | -68.8% (active) | -27.8% (active) | -30.1% (active) | -77.3% (active) | -63.3% (active) | -75.1% (active) | -43.4% (active) | -76.4% (active) | -76.8% (active) |  | -80.7% (active)
COc1ccc(-c2nc(Nc3ccc(-c4nc5ccccc5[nH]4)cc3)nc(N3CCOCC3)n2)cc1 | 11.3% (inactive) | 17.1% (inactive) | 27% (inactive) | -27.3% (active) | 0.132% (active) | -6.57% (active) | 11.9% (inactive) | 11.2% (inactive) | -60% (active) | -43.7% (active) | 38.5% (inactive) | -22% (active) | -65.7% (active) | 5.74% (active) | -67.5% (active) | 34.1% (inactive) | -63.5% (active) | 0.307% (active) |  | -7.64% (active)
COc1ccc(O)c(-c2cc(-c3ccc(Cl)cc3)c(C#N)c(=O)[nH]2)c1 | 69.6% (inactive) | 89.1% (inactive) | 101% (inactive) | 64% (inactive) | 69.3% (inactive) | 36% (inactive) | 36.8% (inactive) | 86.7% (inactive) | 68.3% (inactive) | 95.2% (inactive) | 102% (inactive) | 23.5% (inactive) | 105% (inactive) | 61.2% (inactive) | 84.5% (inactive) | 85.2% (inactive) | 61.5% (inactive) | 52.4% (inactive) |  | 49.9% (inactive)
CCCCCCCC(=O)SCC/C=C/[C@@H]1CC(=O)NCc2cccc(n2)CN(Cc2ccc(Cl)cc2)CC(=O)N[C@@H](C(C)C)C(=O)O1 | 19.5% (inactive) | 16.1% (inactive) | 8.85% (active) | 8.04% (active) | 11.9% (inactive) | -16.5% (active) | 29.6% (inactive) | 2.92% (active) | 14.4% (inactive) | -40.4% (active) | 20.6% (inactive) | 9.09% (active) | 25.1% (inactive) | -1.33% (active) | -20.4% (active) | 18% (inactive) | -68.2% (active) | 14.7% (inactive) |  | 8.96% (active)
